# A selection: hits, their analogues and other compounds. The true share with any hit is near 12%.
# Pf growth 48h: Primary qHTS for delayed death inhibitors of the malarial parasite plastid, 48 hour incubation | 5.9% of 310,000 active | P. falciparum luciferase growth in erythrocytes, 48 h | Potency, µM (series often up to 28.7 µM), most hits filed as inhibitors
#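 Erythrocytes infected with P. falciparum carrying an integrated firefly luciferase reporter (2% hematocrit, 0.1% parasitemia final) were exposed to compounds in RPMI 1640 with 0.5% Albumax at 37 C, 5% CO2. Growth inhibition was scored as reduced luminescence.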
# Sm TGR block: qHTS Assay for the Inhibitors of Schistosoma Mansoni Peroxiredoxins; Schistosoma mansoni thioredoxin glutathione reductase (TGR), Q962Y6; purified TGR, DTNB reduction, TNB absorbance 405 nm; Potency, µM (top dose mostly 114 µM), most hits filed as inhibitors; 3% of 360,000 active; further: nearly all actives have a fitted effect of over 60% in size
#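 Kinetic colorimetric format: TGR-catalysed, NADPH-driven DTNB reduction monitored via TNB absorbance. Enzyme dispensed at 20 nM; compound exposure 15 min at room temperature before reaction start.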
# SARS PLpro yeast: qHTS of Yeast-based Assay for SARS-CoV PLP; AID 485353, 2010; S. cerevisiae expressing SARS-CoV PLpro, growth rescue; Potency, µM (series often up to 32.9 µM), actives largely listed as activators; 0.19% of 330,000 active; calls by dose curve; further: nearly all actives have a fitted effect of over 55% in size
# Pf growth 96h: Primary qHTS for delayed death inhibitors of the malarial parasite plastid, 96 hour incubation; P. falciparum luciferase reporter growth, 96 h; Potency, µM (doses to about 28.7 µM), actives largely listed as inhibitors; 6.9% of 320,000 active; AID 504834, 2011
#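 Two parasite generations (96 h, 37 C, 5% CO2) of compound exposure in infected erythrocytes (0.05% parasitemia, 2% hematocrit). Luciferase-reporter P. falciparum; decreased luminescence indicates inhibited growth, aimed at apicoplast-acting delayed death.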
# Hits are given with their value; i = inactive; ? = inconclusive; nt = not tested or not shown; [ ] = remark or other dose. Unless noted, the call rests on the fitted dose curve; in most records, active means well fitted curve in the direction sought with a large enough effect; inconclusive means small, poorly fitted or top-dose-only effect, or another doubt; inactive means no such curve, though single readings can be large; an effect the other way counts as inactive or inconclusive.
SMILES,Pf growth 48h,Sm TGR block,SARS PLpro yeast,Pf growth 96h
COc1ccc(-c2c[n+]3c4n2CCCCC4=C(c2ccc(Br)cc2)C3)cc1,3.7µM,i,i,2.08µM
CS(=O)(=O)c1ccc(C(=O)OCC(=O)NC(=O)C2COc3ccccc3O2)cc1[N+](=O)[O-] (stereo unspecified),nt,nt,i,nt
Cc1ccc(NCc2nnc(SCC(=O)NCc3ccco3)n2CC2CCCO2)c(C)c1 (stereo unspecified),i,i,i,?
Fc1ccc(C[n+]2csc3ccccc32)cc1,i,i,i,i
CCOC(=O)N1CCC2(CC1)OC(=O)C(C)=C2C(=O)NCc1ccc(C)cc1,nt,i,nt,nt
O=C(Nc1cc(S(=O)(=O)N2CCCCC2)ccc1N1CCCCC1)C1CC1,10µM,i,i,?
c1ccc(Cc2noc(CN3CCN(C4CCc5ccccc5C4)CC3)n2)cc1 (stereo unspecified),i,nt,i,i
CC(C)(C)n1nc(-c2ccc(F)cc2)c2c(N)ncnc21,12µM,i,i,15µM
COc1cccc(NC(=O)N(CCCN2CCOCC2)C(C)c2cc3ccccc3o2)c1 (stereo unspecified),nt,i,i[6.58 µM],12µM
Cc1cccc(N(C(=O)c2snc(C(N)=O)c2N)C(C(=O)NCC2CCCO2)c2ccc(N(C)C)cc2)c1 (stereo unspecified),13.1µM,i,i,i
COc1ccc(NC(=S)N(CCCN2CCOCC2)C(C)c2cc3ccccc3o2)cc1 (stereo unspecified),?,i,i,i
CN(C)c1ccc(N=Nc2ccccc2C(=O)OCC(=O)N(C)c2ccccc2)cc1,13.1µM,i,i,?
Cc1cc(N2CCN(C)CC2)n2cc(-c3ccc(F)cc3)nc2n1,i,i,i,i
S=C(Nc1ccc(Oc2ccccc2)cc1)N1CCOCC1,i,i,i,1.2µM
O=C1c2ccccc2NC(c2ccc([N+](=O)[O-])cc2)N1O (stereo unspecified),?,i,?,i
O=C(N/N=C/c1ccc(O)cc1O)c1ccc(NC(=O)C2CCCCC2)cc1,?,i,i,?
CC(=O)Nc1cccc(NC(=O)c2cc(-c3cccnc3)nc3ccc(Br)cc23)c1,5.2µM,i,i,?
C/C=C1/C[N+]2(C)CCC34C(=C(C=O)[C@H]1C[C@@H]32)Nc1ccccc14 (stereo partly specified),?,28.2µM,nt,?
O=S(NCc1ccccc1)C12CC3CC(CC(C3)C1)C2 (stereo unspecified),i,i,i,i
COc1ccc(C(CNC(=O)c2cc3ccccc3o2)N2CCCC2)cc1 (stereo unspecified),?,i,i,i
CCCC(=O)NNc1c2ccccc2nc2ccccc12,i,i,i,9.3µM
CC(C)Oc1ccc(C(=O)Nc2ccc(N3CCCC3)cc2)cc1,13.1µM,?,i,9.28µM
COc1ccc(-c2cc(C(F)(F)F)nc(N3CCN(C)CC3)n2)cc1,13.1µM,i,i,i
O=C(Nc1ccc(C(F)(F)F)cc1)C(Cc1ccccc1)n1cccc1 (stereo unspecified),nt,i,nt,nt
O=C(NNC(=O)C1CC1)c1cc(Br)c(Br)s1,nt,nt,i,nt
SMILES,Pf growth 48h,Sm TGR block,SARS PLpro yeast,Pf growth 96h
CCOCN(C(=O)Cn1c(CO)nc2ccccc21)c1c(C)cccc1CC,i,i,i,10µM
CCCc1nn2c(=O)cc(COC(=O)c3ccc(NC(=O)COc4ccccc4F)cc3)nc2s1,nt,i,nt,nt
Cc1ccc(C)c(NC(=O)Cn2c(=O)n(Cc3ccc4c(c3)OCO4)c(=O)c3oc4ccccc4c32)c1,nt,i,nt,nt
CCOc1ccc(C(C(=O)NCC2CCCO2)N(Cc2cccc(OC)c2)C(=O)c2snc(C(N)=O)c2N)cc1 (stereo unspecified),13.1µM,i,i,?
COc1ccccc1/C=C/C=N/n1c(-c2ccncc2)n[nH]c1=S,i,i,i,7.4µM
O=C(Cc1nc2ccccc2[nH]1)c1ccc([N+](=O)[O-])cc1,1.9µM,i,i,2.9µM
Cc1ccc(CNC(=O)CCc2nnc(Cc3ccc(-c4ccccc4)cc3)o2)o1,i,25µM,i,i
Nc1ncnc2c1c(-c1ccc(Oc3ccccc3)cc1)cn2C1CCCC1,8.3µM,i,nt,5.2µM
Cc1ccc2c(c1)C(c1ccc([N+](=O)[O-])cc1)=NNC(c1ccc(Br)cc1)=N2,i,i,i,?
CC(C)N(CCCNC(=O)c1ccc(CS(=O)(=O)c2c(Cl)cccc2Cl)o1)Cc1ccccc1,?,?,i,i
CC(=O)c1ccc(NC(=O)CCCN2C(=O)COc3ccc(C)cc32)cc1,i,i,i,?
CN(C1CCCCC1)S(=O)(=O)c1ccc2c(c1)c(=O)c(C(=O)NCCc1ccc(Cl)cc1)cn2C,nt,i,nt,nt
Cc1cc(C)nc(NS(=O)(=O)c2ccc(NC(=S)NC(=O)c3cccnc3)cc2)n1,?,?,i,?
COc1ccccc1NC(=O)CSCC(N)=O,i,i,i,nt
NC(=O)COc1ccc(C(=O)NCC2(N3CCOCC3)CCCCC2)cc1,i,i,i,?
CCN(C(=O)CCN1C(=O)/C(=C/c2ccccc2)SC1=S)C1CCS(=O)(=O)C1 (stereo unspecified),13.1µM,i,i,7.38µM
O[C@@H](CNC[C@H](O)c1ccccc1)c1ccccc1,9.28µM,i,i,9.28µM
COc1ccc(Cn2nnnc2C(c2ccccn2)N2CCN(c3cc(Cl)ccc3C)CC2)cc1 (stereo unspecified),11.7µM,i,i,nt
Cc1ccccc1-c1nc(CS(=O)(=O)CC(=O)NC2CCCCC2C)c(C)o1 (stereo unspecified),i,?,i,?
CC(=O)[C@H]1CC[C@H]2[C@@H]3C=CC4=CC(=O)CC[C@@]4(C)[C@@H]3CC[C@]12C,?,i,nt,i
COc1ccc(C2/C=C\CN(Cc3ccco3)CC(=O)N2Cc2ccc(F)cc2)cc1 (stereo unspecified),?,32µM,i,?
CC(C)Cn1c(N)c(C(=O)COC(=O)Cc2cccc(C(F)(F)F)c2)c(=O)n(C)c1=O,9.3µM,i,i,?
CCOc1ccccc1Nc1nc(-c2sc(NC(=O)c3ccccc3)nc2C)cs1,7.4µM,i,i,?
COc1ccc(CN(C)C(=O)c2ccc(NC(=O)CC3SC(N4CCCC4)=NC3=O)cc2)c(OC)c1 (stereo unspecified),?,i,i,?
COc1ccc(Cn2nnnc2C(c2ccc(F)cc2)N2CCN(C3CCCC3)CC2)cc1 (stereo unspecified),?,i,i,i
SMILES,Pf growth 48h,Sm TGR block,SARS PLpro yeast,Pf growth 96h
COc1ccccc1C(CNC(=O)c1oc2ccccc2c1C)N1CCCC1 (stereo unspecified),?,32µM,i,13µM
CCCN1C(=O)c2ccccc2NC1c1ccc(Br)cc1 (stereo unspecified),?,i,i,i
Cc1cc(C)c(S(=O)(=O)c2c(C)cccc2C)c(Cl)n1,i,i,i,i
COc1ccccc1NC(=O)NC1(C(=O)N2CCCCC2)CCCCC1,i,i,i,i
CC(=O)c1ccc(N2CCN(C(=O)C(=O)c3cn(CC(=O)N4CCCCCC4)c4ccccc34)CC2)cc1,?,i,i,?
CCOc1ccc(S(=O)(=O)NNS(=O)(=O)c2ccc(C)cc2C)cc1,i,i,i,i
CCOc1ccc(S(=O)(=O)N2CCN(Cc3nc4ccc(C)cc4o3)CC2)cc1,nt,i,nt,nt
c1ccc(CCn2nnnc2CN2CCCc3ccccc32)cc1,i,i,i,i
Cc1cc(C)c(S(=O)(=O)c2cccc(Cl)c2)c(Cl)n1,10µM,i,i,?
O=C(Cc1ccc([N+](=O)[O-])cc1)Nc1cccc(C(F)(F)F)c1,i,i,i,?
Cn1cnc(C(=O)N2CCN(c3ccccc3)CC2)c1C(=O)N1CCN(c2ccccc2)CC1,i,20µM,i,i
COc1ccccc1N1CCN(C(=O)C(=O)c2cn(CC(=O)N3CCCCCC3)c3ccccc23)CC1,9.28µM,i,i,7.38µM
